Results published in PubChem BioAssay AID1347426 (Functional Genomics Laboratory (NCATS/FGL), 2020).
The whole screen tested about 31,000 sequences, of which about 1,400 (4.5%) were called active. This is one part of a sample in which actives are shown more often than they occur. A number with no mark means an inactive call.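 The calls were made as follows: active = median seed-adjusted z-score above 1 or below -1; inactive = the rest.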

Experiment: Novel Modifiers of Survival Motor Neuron (SMN) Protein: Gene Identification via Genome-wide siRNA Screen;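 also: luminescence tracks full-length SMN protein made from the SMN2 reporter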
Conditions: HEK293T SMN2-luciferase reporter, siRNA knockdown, 72 h; actives lie on both sides
Summary of the method: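 siRNA screen, 10418 genes ×3 siRNAs; 1 pmol/well, lipid reverse transfection into HEK293T SMN2-luc reporter line. 72 h, 37 °C, 5% CO2; ONE-Glo readout. Data: neg-ctrl normalized, log10, MAD; hit = MAD >1.0 or < -1.0.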
Sequence CGAAGUUCAUAGACGAGAUTT against PPP1R2 has a median seed-adjusted z-score of 0.208. For GGUUCUUGGGUGAAGGACATT against CHGB, the median seed-adjusted z-score was -1.29 (active). Sequence GGAAAGGAAUGGUCACGAATT against ZNF321 has a median seed-adjusted z-score of -0.642. With AGAGGUACGUCUACAGUAUTT against F2R the median seed-adjusted z-score was -0.392. With GGACUCCCAUCAGUUCCUATT against MFSD4 the median seed-adjusted z-score was -1.89 (active). For GGUUUGGGAUGGGAAUUGATT against SUPT16H, the median seed-adjusted z-score was 1.2 (active). In the case of CCAACUCAUUGAUAGGGAUTT against PRPH2, the median seed-adjusted z-score is reported as 0.0931. For AGCUCCAUCUCGACCACAATT against FMOD, the median seed-adjusted z-score was -1.32 (active). With GGAAGAGACUUUGUCCACATT against BIRC7 the median seed-adjusted z-score was -1.44 (active). Work on CCACUGGGCUAAUUCUACATT against ALPPL2 yielded a median seed-adjusted z-score of 0.331. Sequence CCAUCGACAUUGAAACCUUTT against PITPNM2 has a median seed-adjusted z-score of 0.275. In the case of GGAUUACAGGAGACCCAUATT against FUBP1, the median seed-adjusted z-score is reported as -1.52 (active). For ACAUGAUCAUCAGUGUGAATT against FABP4, the median seed-adjusted z-score was 0.227. In the case of GGAGGAUAGCAGCAGAAGATT against ATP5I, the median seed-adjusted z-score is reported as -0.871. In the case of GCAGAGGAGUCAAUGCUAUTT against ARL8B, the median seed-adjusted z-score is reported as -0.477. GCCUCUUGCUAGGCAUAGCTT against CLDN15 gave a median seed-adjusted z-score of 0.973. In the case of GAGUGAGACUGGGACAAGATT against TAPBP, the median seed-adjusted z-score is reported as -0.786. In the case of GGACUGCACUACUCCAUGATT against ADAMTS2, the median seed-adjusted z-score is reported as -0.338. Work on GAAAUGGACCAGACACUAATT against POU2F2 yielded a median seed-adjusted z-score of 0.163. CCGUGAUCGUGAAGCUAGATT against PKD2 gave a median seed-adjusted z-score of 0.219. In the case of GGAGAAUGCCGAAGAGGAATT against POLR2F, the median seed-adjusted z-score is reported as -3.52 (active). GCAUCCUGUUUGUAAAUGATT against DLG4 showed a median seed-adjusted z-score of -0.498. CGAAAGAGGCAAAUAUGAATT against CBX3 gave a median seed-adjusted z-score of -0.893. Work on GAGCAGUUCGAACACCUUATT against RBM4B yielded a median seed-adjusted z-score of -0.251. With GGAUCAGUAUGGGCAAAGATT against CALB1 the median seed-adjusted z-score was 0.191. With CAAAUCCAGUGGUGGGUAATT against S100A6 the median seed-adjusted z-score was -0.264. GGAACAUUCCGACCUACAATT against PTDSS2 showed a median seed-adjusted z-score of 0.0941. With AGACUGUAUUGCAGGGUGATT against MAFK the median seed-adjusted z-score was 1.73 (active). With UCACCACCGUGUCUAAGAATT against MPO the median seed-adjusted z-score was -0.223. For GCUUCGUGCUAGAUAAAGATT against NOP14, the median seed-adjusted z-score was -0.344. Work on GGAGUUCCAAUGGAAGUUATT against PSMD14 yielded a median seed-adjusted z-score of 0.375. GACCUAUCCUUGCACCAGATT against ECT2 showed a median seed-adjusted z-score of 0.04. CAACGAGAAUGACUGCUGATT against PTPDC1 showed a median seed-adjusted z-score of -0.191. In the case of CAGUGUAUCUGAACCUAUUTT against EFTUD1, the median seed-adjusted z-score is reported as -1.39 (active). For GGCUUUUAAGACUAAGGAATT against TRIM69, the median seed-adjusted z-score was 0.214. For CCAUCAGUACAUAUCCGAATT against ABCA8, the median seed-adjusted z-score was -0.666. With GGCUUGCGCAAGAUCAAUATT against ATRNL1 the median seed-adjusted z-score was -0.142. In the case of GGGAGGACCUGAACAAGAATT against TAOK2, the median seed-adjusted z-score is reported as 0.28. For CCAAGUUUAUAUCAUAUUATT against GNG4, the median seed-adjusted z-score was -0.188. For UCCUCAAGAGUUCACCUAUTT against FCRL2, the median seed-adjusted z-score was -0.294. CAACCAGAAUUACUGCUAUTT against PCDH10 showed a median seed-adjusted z-score of -0.488. Sequence UGCUGGUGUUUAAACCCAUTT against C5AR1 has a median seed-adjusted z-score of 0.366. For CACAUUAAAGUGUAAAGAATT against PIP3-E, the median seed-adjusted z-score was 0.676. Work on ACAUAACCGUUCUUCGAGATT against GTPBP2 yielded a median seed-adjusted z-score of -0.166. With GGAAUAUGAGGUGACCGUUTT against IL17RA the median seed-adjusted z-score was -1.29 (active). With UUGUGGAUGUUGAACCUAATT against SNRPD1 the median seed-adjusted z-score was -2.97 (active). With CAUUGUCGUUGGUGCAGUATT against ADCY10 the median seed-adjusted z-score was -0.573. With CAACCUUCCUCGGACUAAUTT against SLC26A2 the median seed-adjusted z-score was -1.25 (active). With CGAAGUUUCCUAUAGAGGATT against PCDHGA10 the median seed-adjusted z-score was 0.0621. Sequence GGUGUUAUCCUAUGAGGUATT against MPP4 has a median seed-adjusted z-score of 0.13. CUAAAAGACCGAACAAUAATT against HNRPUL1 gave a median seed-adjusted z-score of -0.047. In the case of GGCAAUGCUUUACUAUGAATT against ABCG8, the median seed-adjusted z-score is reported as -0.0233. Work on GCAGGUUCCUUAUCUGUCATT against BIRC5 yielded a median seed-adjusted z-score of 0.0236. Sequence GGUUAGAAGAGGUGUCUAATT against NUMB has a median seed-adjusted z-score of -0.599. For ACAUCAUGAGGAAUGCUAUTT against UCP3, the median seed-adjusted z-score was 1.23 (active). For GAGACCUAACUGUACGUGATT against TSG101, the median seed-adjusted z-score was 1.48 (active). In the case of GCAUCUACAUGACCAACCUTT against GPR35, the median seed-adjusted z-score is reported as -1.46 (active). Work on CAAUCCAUGUCAUAGGGAATT against ZNF702 yielded a median seed-adjusted z-score of 0.204. CGACCCAGACAAUAGACUATT against CCNT1 gave a median seed-adjusted z-score of -0.72. For GCAACUACGUGACUCGCUATT against SMUG1, the median seed-adjusted z-score was -1.38 (active). With AAGACAAGCUAAAAAUGAUTT against YWHAE the median seed-adjusted z-score was 1.38 (active). GUCAUCAACGGAAACAUAATT against EIF3G showed a median seed-adjusted z-score of -0.198. GCUUUGAUUUCACCAACAATT against GCM2 gave a median seed-adjusted z-score of -0.241. In the case of GAGGCAAUAUGAAACGAGUTT against CKMT2, the median seed-adjusted z-score is reported as -0.862. Work on CUGAGAUACUGCAAGCUGATT against IL5RA yielded a median seed-adjusted z-score of -0.357. With AGGUCAGGGUUACAGCUUUTT against MPP2 the median seed-adjusted z-score was 0.0496. In the case of GCACACUUGAGUUUGUGUATT against HES6, the median seed-adjusted z-score is reported as 0.71. For CUGUCGCUGUCUGACCAGATT against ESRRA, the median seed-adjusted z-score was -0.833. GAAUCUACCUUGCUGCUCATT against G6PC showed a median seed-adjusted z-score of -0.628. In the case of GGAUCAAGGCUAUGUGGAUTT against CYB5R1, the median seed-adjusted z-score is reported as 0. In the case of CCCACAUUCUUGUCCGGCATT against ADAMTS4, the median seed-adjusted z-score is reported as -0.0153. For GAGCGCCUCUAGAAUGUAATT against HMX1, the median seed-adjusted z-score was 1.3 (active). GACGACCAAUUAUAGUUUATT against ZRANB1 gave a median seed-adjusted z-score of -0.347. Sequence CGGCAAGAGUGUCCAGUAUTT against RNF5 has a median seed-adjusted z-score of -0.0342. In the case of GCACAACACUCGCUCCAAUTT against GLT8D1, the median seed-adjusted z-score is reported as 1.22 (active). For GAAUCUAUGAGCUUCGAAATT against PSMB5, the median seed-adjusted z-score was -1.37 (active). With GAUCGUCUGCUGAAUACAATT against NASP the median seed-adjusted z-score was 0.133. With CAAUGGUGUCUACAAGAUUTT against SLCO1C1 the median seed-adjusted z-score was 0.071. In the case of CCAGAUAUGGUAUCCCAAUTT against ZNF227, the median seed-adjusted z-score is reported as 0.0194. In the case of GAUUGAUAGAAGCACCCUATT against DCC, the median seed-adjusted z-score is reported as 0.303. GCUAAACAGUUCGCAAGGATT against IGF2R showed a median seed-adjusted z-score of 0.274. Work on CGAGCUGCACGUUCCUAUATT against IRF7 yielded a median seed-adjusted z-score of -0.304. CCUUAUCGAUAUUAUGAGATT against CPEB2 gave a median seed-adjusted z-score of -0.00928. Work on CAAGCUCUGAUAUACCGAATT against HIVEP1 yielded a median seed-adjusted z-score of 0.532. CCAUUCUUCUAGCAACUGATT against DDX47 gave a median seed-adjusted z-score of -0.398. In the case of GAUCCACCUGAGACAGAAATT against EGR2, the median seed-adjusted z-score is reported as -0.37. For GCAUGAACGCGGUCAUGAUTT against RAB40C, the median seed-adjusted z-score was -0.161. In the case of AGUUCAUGCAAGAUCCAAUTT against BAT1, the median seed-adjusted z-score is reported as -1.49 (active). With CAACAUCUAUGAUUGGAAUTT against RFXANK the median seed-adjusted z-score was -0.0665. With GCAAUUUCUUGUUUCGUUATT against SLC9A6 the median seed-adjusted z-score was -0.0831. With GCACCUCUACAGGAACUUUTT against TSC2 the median seed-adjusted z-score was 1.11 (active). With CGUCCAUACUUACCUAAUUTT against UGT2A1 the median seed-adjusted z-score was 0.213. For AAUCGCUCAUGGUUUUUAATT against LRFN3, the median seed-adjusted z-score was 0.483. Sequence GCAGCCUUGUCAUCGACAATT against PDLIM1 has a median seed-adjusted z-score of -0.189. Work on GGACUAUAAAUCCAGCUUUTT against TOMM34 yielded a median seed-adjusted z-score of -0.503. In the case of GCACCUAUGCAGCUCUUCATT against FBLIM1, the median seed-adjusted z-score is reported as 0.0604. With GGAGUUCGCAAAAUCGUCATT against NRK the median seed-adjusted z-score was 0.0687. For ACUCAGUGGAGGUCACCAATT against EIF3F, the median seed-adjusted z-score was -0.0214. For GUUUGAUGGUGAUAAGAAATT against PGD, the median seed-adjusted z-score was -1.55 (active). In the case of CAUACUCAUUCUUGCAAUATT against PHOSPHO2, the median seed-adjusted z-score is reported as -0.247. In the case of CGCUAUGAUCUGUACCACATT against TMEM147, the median seed-adjusted z-score is reported as 0.233. Sequence CAGUGUAAUUAGGCAACUATT against MYO3A has a median seed-adjusted z-score of 0.0776. Work on GAACCACAAUGUUAACAAUTT against CYBRD1 yielded a median seed-adjusted z-score of 0.623. For GCAACAUCCUCAUUGUAUUTT against MCHR2, the median seed-adjusted z-score was -0.658. In the case of GCAACGGGUUUGGAGUCAATT against KRT75, the median seed-adjusted z-score is reported as 0.0773. GCCUAUAGAGGAUCAGUUATT against PCMTD1 gave a median seed-adjusted z-score of 0.0312. Work on AAGCUAUUGUGAUCUCUGATT against ZBTB3 yielded a median seed-adjusted z-score of -0.0419. UCCACUGACUCGUAAAGUUTT against PROK2 showed a median seed-adjusted z-score of -0.00826.
